# High-throughput results from PubChem BioAssay.
# DAT uptake mod: changed hDAT dopamine uptake under cocaine IC80, either direction, primary screen, cocaine antagonist project, cell-based, LLC-PK1 hDAT, [14C]-dopamine uptake, MLSMR; LLC-PK1 hDAT cells, [14C]-dopamine uptake with cocaine IC80; actives deviate in either direction; B-score at 10 µM; hit rate 1.3% among 110,000; AID 449768, 2010;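 active means Z score or B-score, a plate-position-corrected score, falls beyond the plate's 99.7% confidence bounds, in either direction; inactive means both scores lie inside the 99.7% bounds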
# Target sequence (Q01959 whole entry, looked up): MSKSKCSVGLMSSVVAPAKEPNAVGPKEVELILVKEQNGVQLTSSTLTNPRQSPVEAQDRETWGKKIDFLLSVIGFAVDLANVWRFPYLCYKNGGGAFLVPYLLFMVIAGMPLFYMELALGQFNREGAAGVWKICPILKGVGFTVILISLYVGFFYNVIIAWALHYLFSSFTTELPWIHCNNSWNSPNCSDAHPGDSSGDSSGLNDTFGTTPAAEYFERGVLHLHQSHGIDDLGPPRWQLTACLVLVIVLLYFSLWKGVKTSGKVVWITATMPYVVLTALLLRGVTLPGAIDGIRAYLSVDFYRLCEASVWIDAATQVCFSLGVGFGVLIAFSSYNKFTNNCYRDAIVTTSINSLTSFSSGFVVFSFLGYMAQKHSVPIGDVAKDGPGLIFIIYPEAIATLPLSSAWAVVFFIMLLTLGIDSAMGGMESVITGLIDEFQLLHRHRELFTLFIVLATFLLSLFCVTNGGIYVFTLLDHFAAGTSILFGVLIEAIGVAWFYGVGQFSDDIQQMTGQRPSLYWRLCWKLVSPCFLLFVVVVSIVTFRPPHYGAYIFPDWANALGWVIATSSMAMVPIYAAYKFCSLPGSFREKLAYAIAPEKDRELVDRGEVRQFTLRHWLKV
# PostGolgi yeast: phenotypic screen on post-Golgi transport, primary screen. post-Golgi transport phenotypic cell assay. inhibition, % at 10 µM. hit rate 0.9% among 98,000. AID 739, 2007;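 further: yeast cells grown in 1536-well plates; yeast grown about 18 h at 30C before absorbance read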
# PostGolgi ctrl: growth inhibition of yeast control strain, primary screen, counter-screen for post-Golgi transport modulator project; efflux-deficient yeast background strain, growth absorbance A615, 16 h; inhibition, % at 10 µM; hit rate 5% among 98,000; AID 738, 2007
# Cav32 inh: Cav3.2 calcium influx blockers – cell-based, Fluo-4 calcium fluorescence, FDSS, MLSMR library, primary screen | Cav3.2-expressing cells; stronger effect = lower value | B-score at 10 µM | hit rate 4% among 100,000 | AID 449739, 2010;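 active means single-dose well whose peak fluorescence ratio is a statistical outlier from its plate by either plate-standardised score or position-corrected B-score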
# TNAP act DEA: human TNAP enzyme activators, primary screen, biochemical, luminescent, intermediate phosphate acceptor level; Alkaline phosphatase, tissue-nonspecific isozyme (Homo sapiens), P05186; AID 813, 2007; activation factor at 20 µM; 64,000 tested, under 10 active; purified TNAP, CDP-star luminescence, 100 mM DEA, 30 min; stronger effect = higher value; scale: 0 levamisole-inhibited, 1 vehicle-only enzyme;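 active means activation factor of at least 2 at 20 µM, relative to controls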
# Smad3 FoxH1 inh: Smad3/FoxH1 peptide binding inhibitors, primary screen, biochemical, TR-FRET. inhibition, % at 25 µM. TR-FRET Smad3/Dy647-FoxH1 peptide binding, europium anti-His. hit rate 0.29% among 88,000. Mothers against decapentaplegic homolog 3 (Homo sapiens), P84022;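 active means compounds that reduce the energy-transfer binding signal between the protein and its labelled peptide by more than half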
# Hits are given with their value; i = inactive; nt = not tested or not shown; ! = a repeat was not active. This is a sample that favours compounds with a hit; in the whole collection about 8.7% have one here. Unless noted, no stated cut-off is given here; in the data, active means inhibition above about 30%; inactive means the rest.
SMILES,DAT uptake mod,PostGolgi yeast,PostGolgi ctrl,Cav32 inh,TNAP act DEA,Smad3 FoxH1 inh
COc1ccc2c3c([nH]c2c1)C1CC2C(CC(O)C(OC)C2CO)CN1CC3 (stereo not given),i,nt,nt,i,nt,nt
CN(C)S(=O)(=O)N(CC(=O)N(Cc1ccccc1)Cc1ccccc1)c1ccccc1,i,i,34,i,nt,i
O=c1cc(CSc2ccc(S(=O)(=O)N3CCCCC3)cn2)nc2sccn12,i,79,73,i,i,i
CCOc1ccc(C(Nc2ccc(C)cc2)P2(=O)OCCCO2)cc1 (stereo not given),i,i,i,i,nt,i
COc1ccc(C2C3=C(Nc4ncnn42)c2ccccc2CCC3)cc1 (stereo not given),i,i,i,i,i,i
NS(=O)(=O)c1ccc(CCNC(=O)NC2(C(F)(F)F)Oc3ccccc3O2)cc1,-6.72,i,i,i,i,i
CCOC(=O)c1cnn(-c2ncnc3sc4c(c23)CCC4)c1N,i,i,i,i,i,i
CC(C)CNC(=S)NC(=O)c1ccc([N+](=O)[O-])cc1,i,i,31.9,i,nt,nt
COc1ccc(Cl)cc1NC(=O)C(C)N1CCN(C/C=C/c2ccccc2)CC1 (stereo not given),i,65,i,i,nt,i
COc1ccc(/C=N\n2nnc3ccccc32)cc1,i,i,i,i,i,nt
CC1CCN(C2CCN(S(=O)(=O)c3ccc(F)cc3)CC2)CC1,i,i,30.9,i,nt,i
O=C(c1ccc([N+](=O)[O-])cc1)N(Cc1ccc(Br)cc1)N1C(=O)CCCC1=O,-7.4,i,i,i,nt,i
COc1ccc(C(=O)NCC(=O)NCC2(N(C)C)CCCCC2)cc1OC,i,i,i,i,nt,nt
CC(O)CNc1nc2ccccc2n1-c1ncnc2sc3c(c12)CCC3 (stereo not given),2.83,i,i,-6.42,i,i
O=C(NC1CCCCC1)N1CCN(Cc2nc3ccccc3c(=O)[nH]2)CC1,i,nt,nt,i,i,nt
N#Cc1nc(COc2ccccc2)oc1N1CCC(Cc2ccccc2)CC1,i,i,40.3,-5.62,i,i
Cc1ccccc1Nc1nc(N)nc(CN(C)c2ccccc2)n1,i,i,i,i,i,i
COc1ccc(S(=O)(=O)N2CCC(NC(=O)OCc3c(Cl)cccc3Cl)CC2)cc1,i,i,31.6,i,nt,nt
CCCNC(=O)COC(=O)c1ccc(Cl)c(S(=O)(=O)N2CCCC2)c1,i,i,i,i,nt,nt
COc1ccccc1-c1nc(-c2ccc(C)nc2OC)no1,i,i,i,i,i,i
O=C(NCc1ccco1)C1CC(=O)N(CCc2ccccc2)C1 (stereo not given),i,i,i,i,i,i
CCc1cc2c(NCC3CCCO3)ncnc2s1 (stereo not given),i,i,i,i,i,i
COc1ccc(COc2cc(-c3cccc(OC)c3)nc3ccc(NC(=O)c4ccc(OC)cc4)cc23)cc1,i,nt,nt,i,nt,nt
COC(=O)c1ccc(NC(=O)c2ccccc2N(C)S(C)(=O)=O)cc1,-2.7,i,i,i,i,i
O=C(/C=N/O)NCc1ccncc1,i,i,i,-8,i,i
SMILES,DAT uptake mod,PostGolgi yeast,PostGolgi ctrl,Cav32 inh,TNAP act DEA,Smad3 FoxH1 inh
O=C(CSc1nnc(-c2ccncc2)n1C1CCCCC1)Nc1cccc(O)c1,i,i,i,i,i,i
CC1(C)C(=O)Nc2ccccc2N1C(=O)COc1ncnc2ccccc12,i,i,i,i,i,i
COCCCn1cc(C(=O)c2cc(OC)ccc2OCC(=O)Nc2cc(C)on2)cc(C#N)c1=O,i,i,i,i,nt,nt
CNC(=O)c1ccc(N(Cc2ccccc2C)S(C)(=O)=O)cc1,i,i,i,i,i,nt
CC1CC(=O)C2=C(C1)Nc1ncnn1C2c1ccccc1 (stereo not given),i,i,48,i,i,i
CC1C(=O)CC(c2ccccc2)N(C)C1c1ccccc1 (stereo not given),i,i,i,i,i,i
O=C(CSc1nc2ccc(S(=O)(=O)N3CCOCC3)cc2[nH]1)N1CCOCC1,i,i,i,i,i,i
CCC(C)C(=O)Nc1nc(-c2ccc3c(c2)NC(=O)CO3)cs1 (stereo not given),i,i,i,i,nt,i
CC(C)(C)c1cc(/C=N/NC(=O)Cc2nc3ccccc3[nH]2)cc(C(C)(C)C)c1O,i,i,i,-7.6,nt,nt
O=C(CSc1nc(-c2ccco2)cc(C(F)(F)F)n1)NCC1CCCO1 (stereo not given),i,i,i,i,nt,i
CCCN=C(C)c1c(-c2ccccc2)[nH]n(-c2nc3ccccc3s2)c1=O,i,i,32,i,nt,i
CN(C(=S)Nc1ccc(F)cc1)C1(c2ccccc2Cl)CCCCC1=O (stereo not given),i,i,36,i,nt,i
O=C(NCc1ccccc1)NS(=O)(=O)c1ccccc1Cl,i,30,i,i,i,nt
Cc1ccc(/C(N)=N/OC(=O)c2cccc(F)c2)cc1,i,i,44,i,nt,nt
COc1ccc(C(=O)Nc2cc(OC)cc(OC)c2)cc1,1.72,i,i,i,i,nt
COc1ccc(OCCSc2ncccn2)cc1,i,i,32.8,i,i,i
CCN(CCNC(=O)C1CCN(S(C)(=O)=O)CC1)c1ccccc1,i,i,i,i,i,i
CC(=O)Nc1ccc(NC(=O)c2ccccc2N(C)S(C)(=O)=O)cc1,i,i,i,i,i,i
CCOC(=O)c1cnn(-c2nc(SC)nc3sc4c(c23)CCCC4)c1N,i,i,76.3,i,nt,i
CCOc1ccc(OCCSc2nc3ccccc3[nH]2)cc1,i,nt,nt,i,nt,i
CC(=O)N(Cc1ccc(F)cc1)C1=C(NCCc2ccccc2)C(=O)c2ccccc2C1=O,i,i,31,i,nt,i
O=C(CCNc1n[nH]c(=O)[nH]c1=O)N1CCOCC1,-3.4,i,i,i,i,i
CC1(C)CC(=O)C2=C(C1)Nc1ccccc1NC2c1ccc2c(c1)OCO2 (stereo not given),i,i,i,i,i,i
CC(=O)Nc1cccc(N2C(=O)CCC2=O)c1,i,i,38,i,nt,i
Oc1ccc(Cl)cc1-c1cc(-c2cccc(Br)c2)n[nH]1,i,i,54,i,nt,i
CN(CC(=O)Nc1ccc(Cl)cc1)CC(=O)Nc1cc(Cl)ccc1C#N,i,i,39,i,i,i
